Measurements from PubChem BioAssay (NCI).
About 79,000 compounds went through this panel and 15% of them were active in at least one assay; those are over-represented in the sample as a whole. Values without a mark were called inactive. Calls of active or inactive are those of the source. No stated cut-off is given here; in the data, active means growth inhibition above about 70%; inactive means the rest.

Tests used:
[1] = NCI Yeast Anticancer Drug Screen. Data for the rad50 strain (AID 155);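 further: 0% = growth of vehicle-only cultures of the same strain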; settings: S. cerevisiae rad50 strain growth inhibition; at 50.0 µM; active compounds read high
Method in brief: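 Yeast carrying a defined DNA repair defect were exposed to test compounds, and growth was compared with vehicle-treated controls to give percent inhibition.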

[2] = NCI Yeast Anticancer Drug Screen. Data for the mec2-1 strain (AID 157); settings: S. cerevisiae mec2-1 strain, at 50.0 µM, active compounds read high
Method in brief: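 Cells of the genetically defined mec2-1 yeast strain are incubated with test compound. Inhibition of growth is calculated against vehicle-treated controls.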

[3] = NCI Yeast Anticancer Drug Screen. Data for the sgs1 mgt1 strain (AID 161);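 further: 0% = growth of cultures given vehicle only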; settings: S. cerevisiae sgs1 mgt1 strain, at 50.0 µM, active compounds read high
Method in brief: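 Mutant yeast exposed to compound; growth scored against vehicle-only wells.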

[4] = NCI Yeast Anticancer Drug Screen. Data for the cln2 rad14 strain (AID 165);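 further: 0% = growth equal to vehicle treated cultures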; settings: S. cerevisiae cln2 rad14 strain, at 50.0 µM, active compounds read high
Method in brief: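 The screen exposed genetically defined yeast (cln2 rad14) to test compounds and scored growth inhibition relative to vehicle-treated controls.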

[5] = NCI Yeast Anticancer Drug Screen. Data for the bub3 strain (AID 167); settings: S. cerevisiae bub3 mutant strain, at 50.0 µM, active compounds read high
Method in brief: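 Compounds were applied to a genetically altered yeast strain carrying a cell-cycle control defect. Growth inhibition was scored against vehicle-treated controls.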

[6] = NCI Yeast Anticancer Drug Screen. Data for the mlh1 rad18 strain (AID 175); settings: S. cerevisiae mlh1 rad18 strain growth inhibition; at 50.0 µM; active compounds read high
Method in brief: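 Compound-treated yeast growth, normalised to vehicle controls. Strain bears defined DNA repair mutations.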

| SMILES | growth inhibition [1] | growth inhibition [2] | growth inhibition [3] | growth inhibition [4] | growth inhibition [5] | growth inhibition [6] |
| --- | --- | --- | --- | --- | --- | --- |
| CC([Se])=Nc1ccc(Br)cc1 | 21.6% | 0.8% | -0.2% | -8.9% | -1.45% | 9.1% |
| O=S(=O)(O)c1ccc([Se][Se]c2ccc(S(=O)(=O)O)cc2)cc1 | 5.8% | -12.9% | -18.1% | -33.5% | -19.2% | -17.4% |
| C[C@]12CC[C@H]3[C@@H](CC[C@H]4N(CCCl)CCC[C@]34C)[C@@H]1CC[C@@H]2O | 15.9% | 15.9% | 46.5% | 14.8% | 69.2% | 76.3% (active) |
| O=C(O)c1ccc([N+](=O)[O-])c([N+](=O)[O-])c1 | 22.2% | 4.95% | 32.9% | 7.05% | 10% | 24.6% |
| O=C(O)C1C2Cc3ccccc3C1c1ccccc12 (stereo not given) | -1.6% | -7.55% | 0.95% | 0.6% | -13.7% | -10% |
| CCOC(=O)C(C)(Br)CC (stereo not given) | -19.4% | -3.25% | -17.4% | -81.4% | -22.1% | -7.8% |
| COc1cc2cc(c1Cl)N(C)C(=O)CC(OC(=O)C(C)C)C1(C)OC1C(C)C1CC(O)(NC(=O)O1)C(OC)/C=C/C=C(C)C2 (stereo not given) | -15.9% | -9.9% | -19.4% | -22.8% | -21.2% | -3.7% |
| CC(=O)[O-].CC(=O)[O-].[Mn+2].c1ccc(/C(=N\Nc2ccccn2)c2ccccn2)cc1 | 87.8% (active) | 91.5% (active) | 90.5% (active) | 84.2% (active) | 89.2% (active) | 89.4% (active) |
| CC(=O)Nc1ccc([As](=O)(O)O)cc1[N+](=O)[O-] | 0.85% | -12.3% | 0.1% | -3.35% | 23.2% | 15.5% |
| CCP(c1ccccc1)c1ccccc1 | -0.4% | 12.4% | 13.1% | 0.95% | -40.8% | -12% |
| CNC(=O)O/N=C(\CN=[N+]=[N-])C(C)(C)C | 4.6% | 3.55% | -1.4% | 0% | -19.6% | -20.5% |
| CCC(CN)c1ccccc1 (stereo not given) | 13.6% | -0.85% | 2.75% | 0.65% | -14.4% | -9.4% |
| Cc1cccc(Cl)c1OP(=O)(Oc1c(C)cccc1Cl)Oc1c(C)cccc1Cl | -10.4% | -7.8% | -19.3% | -19.3% | 2.25% | -51.4% |
| O=C1CC2(CCNCC2)C(=O)N1N1CCCCC1 | -2.5% | 12% | 5.9% | 7.15% | 1.45% | 5.4% |
| CCN(CC)P(=O)(N1CC1(C)C)N1CC1(C)C (stereo not given) | 1.85% | 0.75% | 1.4% | 2.35% | -4.6% | 1.35% |
| CC1CCNC(C)C1 (stereo not given) | 35.3% | -10.4% | -13.8% | -62.9% | 17.9% | 8.6% |
| NCC(Cc1ccccc1)P(=O)(O)O (stereo not given) | -23.8% | -28.6% | -26.4% | -42.3% | -28.1% | -22.8% |
| O=C1CCCN1CC#CCN1C[C@@H]2C3CCC(C3)[C@@H]2C1 | -2.8% | -8.5% | 6.25% | 29.4% | 17% | 27.6% |
| CCC1C(=O)NC(=O)N(c2ccccc2)C1=O (stereo not given) | 13.7% | -8.3% | -3.25% | -39.4% | 3.1% | -6% |
| O=C1C=CC(=O)N1CO | 23.2% | 19.2% | 9% | 6.4% | 26.9% | 9.25% |

| SMILES | growth inhibition [1] | growth inhibition [2] | growth inhibition [3] | growth inhibition [4] | growth inhibition [5] | growth inhibition [6] |
| --- | --- | --- | --- | --- | --- | --- |
| Cn1cnc([N+](=O)[O-])c1C(=O)O (tested in a mixture with another compound) | -18.2% | -3.55% | -6.65% | -18.4% | 27.3% | -1% |
| CCCCCCCC(N)CC(=O)O (stereo not given) | -24.2% | -44.2% | -15.8% | -0.7% | -36.6% | -8.05% |
| O=C(CCCN1CCC2(CC1)C(=O)NCN2c1ccccc1)c1ccccc1 | -17.6% | -2.65% | -0.85% | -18.4% | 2.35% | -2.15% |
| Cc1ccc(OP(=O)(Oc2ccc(C)cc2)Oc2ccc(C)cc2)cc1.Cc1ccc(OP(=O)(Oc2ccc(C)cc2)Oc2ccc(C)cc2)cc1.Cc1ccc(OP(=O)(Oc2ccc(C)cc2)Oc2ccc(C)cc2)cc1.Cc1ccc(OP(=O)(Oc2ccc(C)cc2)Oc2ccc(C)cc2)cc1.[Nd+3].[O-][Cl+3]([O-])([O-])O | 34.4% | 23.7% | 37.8% | 27% | 52.8% | 25.7% |
| C=CCNC(=S)/N=C/c1c(O)[nH]c(=O)[nH]c1=O | -64.8% | -50.4% | -44.9% | -47% | -15.8% | -44.1% |
| COc1ccccc1OC (tested in a mixture with another compound) | 22.5% | 16.7% | 26.4% | -17.4% | 14.2% | 16.2% |
| Cc1ncc(C)[n+]2c(C)csc12 | 5% | -7.95% | -5.05% | -0.4% | -0.9% | -23.4% |
| O=P1(N(CCCl)CCCl)Oc2ccc(Cl)cc2Sc2c(ccc(Cl)c2Cl)O1 (stereo not given) | 43.5% | 7.9% | 40.5% | 40.5% | 35.4% | 46.7% |
| O=C1OCC2(CO)SC(c3ccccc3)NC12 (stereo not given) | -11.1% | -0.3% | -17.1% | -20.6% | -4.6% | -7.45% |
| c1ccc(C[N+]23CN4CN(CN(C4)C2)C3)cc1 | 9.5% | -20% | -7.6% | 8.65% | -18.2% | -6.5% |
| O=S1(F)=NP(N2CC2)(N2CC2)=NP(N2CC2)(N2CC2)=N1 (stereo not given) | 22.6% | -3.15% | -9.7% | 6.6% | -19.6% | -39.9% |
| O=C(NCCN1CCOCC1)c1cc(N(CCCl)CCCl)c([N+](=O)[O-])cc1[N+](=O)[O-] | 15.8% | 7.45% | 16.6% | 23.6% | 33.1% | 27.9% |
| Nc1nc(-c2cccc(S(=O)(=O)F)c2)cs1 | 42.5% | 20.8% | 55.5% | 41.5% | 51.1% | 34.6% |
| NC(CCSCCF)C(=O)O (stereo not given) | 36.9% | 8.6% | 12.8% | -2.65% | 24.4% | 35% |
| CCOC12CC3C4=CCOC5CC(=O)N6c7ccccc7C1(CCN2C4)C6C53 (stereo not given) | 15.8% | -39.2% | -9.45% | 18.9% | 9.05% | -1.2% |
| O=C(NCCO)c1cc([N+](=O)[O-])cc([N+](=O)[O-])c1 | -37.9% | -4.25% | -1.25% | -25.9% | -11.7% | 3.4% |
| N#CC(N)c1ccccc1 (stereo not given) | 13.7% | -14.9% | 17.4% | 1.45% | 14.1% | 12.6% |
| Cc1cc(C)c(O)c(C)c1 | 10.2% | -18.3% | -5.45% | 14.4% | -5.25% | 4.45% |
| NS(=O)(=O)CC1CC[CH-]CC1.[Cl-].[Cl-].[Cl-].[Cl-].[Cl-].[Sb+5].c1ccncc1 | 11.3% | -14.1% | -10% | -12.2% | -20.4% | 18.1% |
| NC1=Nc2ccccc2Sc2ccccc21 | -19.2% | -38.8% | -44.5% | 2.5% | -23.5% | -33.8% |
